Values joined by “and” are separate entries in the source; they are usually repeats but may differ in a detail not shown here. Equal entries are not always repeated. Hit rate of the full screen: of about 310,000 compounds, about 11,000 (3.5%) were called active. Another 4% or so got no clear call; they are omitted. This excerpt belongs to a sample that is enriched for actives. Unmarked numbers belong to inactive results. Calls follow the shape of the dose curve; as a rule, active = well fitted inhibition curve with a large enough effect; inconclusive = small, poorly fitted or top-dose-only effect, or another doubt; inactive = no such curve, though single readings can be large or run the other way.
Potency is read from the fitted curve at half-maximal effect.

The test addresses 4'-phosphopantetheinyl transferase ffp (Bacillus subtilis) (UniProt Q9F4F7). The test can be described thus: qHTS Assay for Inhibitors of Bacillus subtilis Sfp phosphopantetheinyl transferase (PPTase).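 Also: the enzyme is Sfp with the accession as filed and its product quenches rhodamine fluorescence.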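 As to largest response in the series, negative = inhibition: 0% = enzyme reaction without inhibitor and -100% = no enzyme wells.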 As to conditions: Biochemical Sfp PPTase activity. In outline: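 Sfp 15 nM + cpd, 15 min RT; start w/ rhodamine-CoA 5 uM, BHQ-2-YbbR 12.5 uM (final); 50 mM Hepes pH 7.6, 10 mM MgCl2, 0.01% NP-40, 0.01% BSA; read 525/598 nm at 0 and 30 min.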
On the technique in general: In qHTS, concentration-response curves come from the screen itself.
As for `CCOC(=O)CNc1nc(Cl)nc(Nc2ccc(OC)cc2OC)n1`, the largest response in the series, negative = inhibition was 11.3%.

On to `Cc1cc(C)n(-c2ccc(Cl)c(C(=O)O)n2)n1`, for which the largest response in the series, negative = inhibition is -14.9%. Take `O=C(NCc1ccccn1)c1ccc2nc(-c3ccco3)c(-c3ccco3)nc2c1`: the Potency was 14.1 µM (active).

Consider `C=CCn1c(SCc2c(C)noc2C)nc2sc3c(c2c1=O)CCC(C)C3` (configuration not stated), for which the largest response in the series, negative = inhibition was -23.8%. The same measure, in the same setting: with `CC(O)COc1ccccc1` (configuration not stated) the figure was 12.6%; with `CCCCNC(=O)c1ccccc1NC(=O)C1=C(C)OCCS1`, 4.87%.

`COc1ccc(N2CCN(C(=S)Nc3ccc(S(N)(=O)=O)cc3)CC2)cc1`: the Potency is 11.2 µM (active).

For `CC1CCCN(CCOCCOc2ccccc2-c2ccccc2)C1` (configuration not stated), the largest response in the series, negative = inhibition was -31.6%.

For the compound `Cc1onc(-c2ccccc2)c1C(=O)N1CCN(S(=O)(=O)c2ccccc2C(F)(F)F)CC1`, the largest response in the series, negative = inhibition was 21.8%. On the same count and under the same terms, with `COc1ccc(C)cc1NC(=O)CN(C)S(=O)(=O)c1ccc2c(c1)n(C)c(=O)c(=O)n2C` the figure was 13.5%. Same read-out and setting: with `O=C(N/N=C/c1ccc2c(c1)OCO2)C(=O)N1CCCC1` the figure was 24.9%; with `COc1ccc(N(CC(=O)NCC2CCCO2)C(=O)CCC(=O)Nc2nccs2)c(OC)c1` (configuration not stated), 26.6%. Regarding `CN1CCN(c2ncc3nc(-c4ccc(Cl)cc4)c(=O)n(-c4ccccc4)c3n2)CC1`, the largest response in the series, negative = inhibition is -4.61%. On to `O=C(C1CC(=O)N(c2ccc(Br)cc2)C1)N1CCCC1` (configuration not stated), for which the largest response in the series, negative = inhibition is 5.88%.

For `O=[N+]([O-])c1cccc(/C([O-])=C(/C(=S)Nc2ccccc2F)[n+]2ccccc2)c1`, the Potency was 17.8 µM (active). For `Cc1cc(NS(=O)(=O)c2ccc(NC(=O)C(C)Oc3cccc(C)c3C)cc2)nc(C)n1` (configuration not stated), the largest response in the series, negative = inhibition is 8.85%. Turning to `C=CCn1c(SCc2csc(C)n2)nc2scc(-c3ccc(C)o3)c2c1=O`, the Potency was 11.2 µM (active).

Consider `Cn1ncc2c(N3CCCCC3)nc(NCCCO)nc21`, for which the largest response in the series, negative = inhibition was 14.5%. In the case of `CC(C)C[C@H]1CN=C(Nc2ccccc2)N1CC1CCCCC1`, the largest response in the series, negative = inhibition is 6.04%. The same measure, in the same setting: the value for `Cc1cccc(C2=N/C(=C/c3cccs3)C(=O)O2)c1` was -1.85%. Same read-out and setting: with `COc1ccc(N(Cc2cc3ccc(C)cc3[nH]c2=O)S(=O)(=O)c2ccccc2)cc1` the figure was 6.39%.

For `CCOc1cc(C(=S)N2CCOCC2)ccc1O`, the Potency was 14.1 µM (active).

For the compound `Cc1ccccc1NC(=S)NC(=O)Cc1ccc(Cl)cc1`, the largest response in the series, negative = inhibition is 1.33%. `COC(=O)c1ccc2c(=O)n(CCN3CCOCC3)c(SCC(=O)Nc3cccc(OC)c3)nc2c1`: the largest response in the series, negative = inhibition is 0.982%. On the same count and under the same terms, with `Cc1cccn2c(=O)c(C=O)c(Nc3ccc(S(N)(=O)=O)cc3)nc12` the figure was 12.7%; with `CC(NCc1cccs1)C(=O)Nc1cc(Cl)cc(Cl)c1` (configuration not stated), -16.2%.

`Cc1nn(-c2ccccc2)c2c1c(C)c(CCC(=O)NCC1CCCO1)c(=O)n2C` (configuration not stated): the largest response in the series, negative = inhibition was 20.2%. On the same count and under the same terms, with `O=C(N/N=C/c1cccc(OC(=O)c2ccc([N+](=O)[O-])cc2)c1)c1cccnc1` the figure was 10%. In the case of `N#C/C(=C\c1ccc(O)c(O)c1)C(N)=O`, the Potency is 79.4 µM (active) and 56.2 µM (active). Take `COc1cc(OC)cc(-c2nc3nc(C)c(CCC(=O)NCc4ccco4)c(C)n3n2)c1`: the largest response in the series, negative = inhibition was 8.97%. Same read-out and setting: with `COc1ccc(/C=C(/NC(=O)c2ccccc2)C(=O)Nc2cccc(C(=O)O)c2)cc1` the figure was 2.19%. On to `CN(CC(=O)Nc1ccc(Cl)cc1)C(=O)CNC(=O)c1ccc2ccccc2c1`, for which the largest response in the series, negative = inhibition was 1.11%. The same measure, in the same setting: the value for `O=C(c1ccncc1)N1CCC2(CCCN(C(c3ccccc3)c3ccccc3)C2)CC1` was -0.961%.

Turning to `Cc1ccc(OCC(=O)Nc2ccc(N3CCN(C(=O)c4ccco4)CC3)cc2)c(C)c1`, the largest response in the series, negative = inhibition is -9.57%. Take `O=C1CC(Sc2ncn[nH]2)C(=O)N1c1ccccc1` (configuration not stated): the Potency was 56.2 µM (active).

In the case of `Cn1c(-c2ccco2)nc2cc3ccccc3cc21`, the Potency is 56.2 µM (active). On to `CC1CCN(C(=S)c2ccc(-c3ccc(Cl)cc3Cl)o2)CC1`, for which the Potency is 50.1 µM (active). In the case of `CCC(CC)c1nnc(NC(=O)/C=C/c2ccco2)s1`, the Potency is 56.2 µM (active).

With `Cc1ccc(NS(=O)(=O)c2ccc(N/N=C/c3ccccc3OCC(=O)O)c([N+](=O)[O-])c2)c(C)c1`, the Potency was 79.4 µM (active). Turning to `O=C(Cc1ccc(Cl)cc1)NC(=S)Nc1ccccc1O`, the largest response in the series, negative = inhibition was 12.4%. On the same count and under the same terms, with `CC1(C)C(C=C(Cl)Cl)C1C(=O)NC(O)C(=O)c1ccccc1` (configuration not stated) the figure was 3.88%.

As for `COC(=O)c1ccc(CSc2ccccc2C)o1`, the largest response in the series, negative = inhibition is 17.7%. Take `CCn1c(SCC(=O)Nc2ccc(Br)cc2)nc2sc3c(c2c1=O)CCN(C)C3`: the largest response in the series, negative = inhibition was 2.9%. The same measure, in the same setting: the value for `CCOC(=O)CSc1nc(C)c(Oc2ccc(Cl)cc2Cl)c(=O)[nH]1` was 11.2%; that for `CCOC(=O)C1=C(CN2CCc3ccccc32)NC(=O)NC1c1cccc([N+](=O)[O-])c1` (configuration not stated) was 3.8%; that for `CC1(C)OC2CO[C@]3(COS(N)(=O)=O)OC(C)(C)OC3C2O1` (some centres not stated) was 20.4%. The same measure, in the same setting: with `Cc1ccc(C(=O)CSc2nnc(Cn3nnc4ccccc43)n2C)cc1` the figure was 4%.

The values above are taken from PubChem BioAssay AID1490 (National Center for Advancing Translational Sciences (NCATS), 2009).
